Hits are enriched below; roughly 4.6% of the tested compounds scored in any of these assays.
TIM10 inh: growth inhibitors of isogenic TIM10 control yeast, primary screen, counter-screen for tim10-1 yeast inhibitor project, luminescence, uHTS | S. cerevisiae TIM10 strain growth, BacTiter-Glo luminescence, 24 h | inhibition, % at 10 µM | 330,000 tested, 1.4% active;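 active = inhibition of 40% or more at the single tested concentration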;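 also: wild-type TIM10 isogenic control strain grown at permissive 25 °C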
tim10-1 inh: growth inhibitors of tim10-1 mutant yeast, primary screen, luminescence, uHTS; S. cerevisiae tim10-1 ts strain growth, BacTiter-Glo, 24 h; 330,000 tested, 2.2% active; AID 463190, 2010; inhibition, % at 20 µM;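 active = inhibition of at least 40%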;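 also: mutant grown at 25 °C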
SKKanGAS inh: S. pyogenes SKKanGAS growth inhibitors in kanamycin, primary screen, streptokinase expression inhibitor project, SKKanGAS strain, BacTiter-Glo luminescence; 6 h; inhibition, % at 7.5 µM; 300,000 tested, 1.3% active; AID 1662, 2009;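 active = mean replicate score, as percent of positive control median, at least 50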;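 also: strain carries kanamycin resistance gene driven by streptokinase promoter and grows in 40 µg/ml kanamycin; loss of luminescence reflects streptokinase promoter inhibition or plain growth inhibition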
tim23-1 inh: growth inhibitors of tim23-1 mutant yeast, primary screen, luminescence, uHTS. S. cerevisiae tim23-1 growth, BacTiter-Glo luminescence, 24 h. inhibition, % at 20 µM. 330,000 tested, 1.3% active;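 active = growth inhibition of the mutant yeast at or above 50%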;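 also: temperature-sensitive mutant grown at 25 °C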
NALP3 yeast inh: NALP3 inflammasome inhibitors in reconstituted yeast, primary screen, luminescence, uHTS; Yeast reconstituted NLRP3/ASC/caspase-1, beta-gal luminescence, 24 h; inhibition, % at 10 µM; 330,000 tested, 0.39% active;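 active = inhibition of 50% or more; inactive = inhibition below 50%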
PfHsp90 set2: growth inhibition of PfHsp90-expressing yeast, primary screen, antimalarial PfHsp90 inhibitor project, S. cerevisiae, BacTiter-Glo luminescence, single point, set 2. BacTiter-Glo ATP, 48 h; yeast lacking PDR1 and PDR3 efflux regulators. inhibition, % at 9.4 µM. 310,000 tested, 0.32% active. AID 504621, 2011;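 active = every replicate shows inhibition above about 80%, whatever the replicate mean, limit read from the data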
tim10 confirm: growth inhibitors of wild-type TIM10 yeast, confirmation, counter-screen for tim10-1 synthetic lethality project, single concentration, luminescence, S. cerevisiae | shares compounds with TIM10 inh | S. cerevisiae tim10 strain growth, BacTiter-Glo luminescence, 24 h | inhibition, % at 10 µM | 4,600 tested, 63% active;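 active = inhibition of yeast growth at or above a set limit in either of two replicates at 10 µM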; also: this counterscreen used the strain with wild-type TIM10
A number is an active result; 0 = inactive; - = no result shown.

SMILES	TIM10 inh	tim10-1 inh	SKKanGAS inh	tim23-1 inh	NALP3 yeast inh	PfHsp90 set2	tim10 confirm
CC(=O)NC(c1cc(Cl)c2cccnc2c1O)C1CC1 (stereo unspecified)	0	0	-	0	0	0	-
Cc1noc(C(=O)Nc2ccc3c(c2)OCO3)c1Cl	96.9	0	0	0	0	0	0
Cc1ccnc2c1ccc1ccccc12	0	0	0	0	0	0	-
O=C(O)c1ccccc1C(=O)NNc1ccc(Cl)cc1	45.7	0	0	0	0	0	29.9
O=C(Oc1coc(CSc2ncccn2)cc1=O)c1ccc(Br)o1	44	0	0	0	0	0	0
O=C(CCCN1C(=O)/C(=C\c2cccc(Br)c2)SC1=S)Nc1cccnc1	45	0	0	0	0	0	0
Fc1ccc(NC(=S)N2N=CCC2c2ccccc2)cc1 (stereo unspecified)	0	0	0	0	0	0	-
Nc1cccc2c1C(=O)N(C(=O)/C=C/c1cccc(Br)c1)C2=O	-	-	0	-	-	0	-
Cc1onc(-c2ccccc2)c1C(=O)NC(=S)Nc1sc2c(c1C#N)CCC(C)C2 (stereo unspecified)	0	0	0	0	0	0	-
CCN(CC)c1ccc(-c2n[nH]c(=S)n2-c2ccccc2)cc1	41	0	0	0	0	0	0
CCCCCCOC(=O)Sc1nc2ccccc2o1	76.9	0	0	0	0	128.4	72.0
C=CCN(CC=C)C(=S)NC(=O)/C=C/c1ccc(OC)cc1	44	0	0	0	0	0	0
CCC(c1nnc(SCc2nc3ccccc3s2)n1Cc1ccccc1)N(C)C (stereo unspecified)	41	0	0	0	0	0	0
CC(=O)Nc1cccc(OCC(=O)Nc2sccc2C(N)=O)c1	0	0	0	0	0	0	-
N/C(=N\OC(=O)c1cccc2ccccc12)c1ccccn1	55	0	0	0	0	0	55
COc1ccc(C(CNC(=O)C(Cc2ccccc2)NC(N)=O)N(C)C)cc1 (stereo unspecified)	0	0	0	0	0	0	-
CCOC(=O)C1CN(S(=O)(=O)c2ccccc2)c2cc(S(=O)(=O)CC)ccc2O1 (stereo unspecified)	0	0	0	0	0	0	-
Cc1ccc(/C=N/n2cc(-c3ccccc3)[nH]c2=S)s1	41	0	0	0	0	0	42
O=C(c1ccccc1O)N1N=C(c2ccccc2)CC1(O)C(F)(F)F (stereo unspecified)	46	0	0	0	0	0	0
Cc1cc2n(n1)C(c1ccco1)Nc1ccccc1-2 (stereo unspecified)	0	0	0	0	0	-	-
CC(C)(C)C1CCc2onc(C(=O)Nc3cnn(Cc4ccc(F)cc4)c3)c2C1 (stereo unspecified)	0	0	0	0	0	0	-
NC(=O)c1ccc(N=Cc2ccc([N+](=O)[O-])s2)cc1	-	-	-	-	-	104	-
CCC(=O)NC(c1ccccc1OC)c1ccc2cccnc2c1O (stereo unspecified)	0	0	0	0	0	0	-
N/N=C1\CCCc2c1[nH]c1ccc([N+](=O)[O-])cc21	0	0	0	0	0	-	-
CC1CCCCC12NC(=O)N(CC(=O)OCc1cccc(F)c1)C2=O (stereo unspecified)	0	0	-	0	0	0	-
SMILES	TIM10 inh	tim10-1 inh	SKKanGAS inh	tim23-1 inh	NALP3 yeast inh	PfHsp90 set2	tim10 confirm
CCOC(=O)c1cnn(-c2ccc(NS(=O)(=O)c3ccc(Cl)cc3)cc2)c1C(F)(F)F	52	0	55	0	0	0	0
CCOC(=O)C1=C(C)NC2=C(C(=O)c3ccccc32)C1c1ccc([N+](=O)[O-])o1 (stereo unspecified)	48.6	0	56.6	0	0	0	40.3
CC(C)(C)C1CCC(CN2C(Nc3ccccc3)=NC[C@@H]2Cc2ccccc2)CC1 (stereo partly specified)	49	0	-	0	0	0	53
O=c1[nH]c2ccc(Cl)cc2c(-c2ccccc2)c1SC(=S)N1CCCCC1	40.4	0	66.4	0	0	0	0
O=S1(=O)N=C(N(Cc2cccs2)c2ccc(O)cc2)c2ccccc21	0	0	0	0	0	0	-
CC(C)(C)n1nnnc1C(c1cccs1)N(Cc1ccc(Cl)cc1)CC1CCCO1 (stereo unspecified)	41	0	0	0	0	0	0
O=c1[nH]c2ccccc2nc1Cc1ccc([N+](=O)[O-])cc1	0	0	0	0	0	0	-
COc1cccc(C(=O)NC2CC(C)(C)NC(C)(C)C2)c1OC	61	0	0	0	0	0	0
c1ccc(Cn2c(-c3ccco3)nc3nc4ccccc4nc32)cc1	42.7	0	0	0	0	0	0
Cc1ccc(NC(=O)COC(=O)C2(CC(=O)NC(C)C)CCCC2)cc1C	0	0	-	0	0	0	-
CC(C)(CC(=O)O)CC(=O)Nc1ccc(Cl)c(Cl)c1	0	0	0	0	0	0	-
O=C(O)c1ccccc1C(=O)N1CCc2c([nH]c3ccccc23)C1C(F)(F)F (stereo unspecified)	0	0	0	0	0	-	-
COc1cccc(-c2csc(N3CCN(C(=O)NC45CC6CC(CC(C6)C4)C5)CC3)n2)c1	41.8	0	0	0	0	0	0
CCN(CC)CCOc1c(Br)ccc2c1sc1nc3n(c(=O)c12)CCC3	0	0	0	0	0	0	-
CC(C)CCNC(=O)c1sc2ccc(S(=O)(=O)N3CCCCC3)cc2c1N	41	0	0	0	0	0	38
Cc1c(C(=O)OC2CCCCC2)[nH]c2c1C(=O)CC(C)(C)C2	96.4	0	0	0	0	0	0
CCOc1ccc(NC(=O)CN(C)C(=O)CN2C(=O)c3ccc([N+](=O)[O-])cc3C2=O)cc1OCC	0	0	-	0	0	0	-
O=C(Nc1cc(Oc2ccc(Cl)cc2)cc([N+](=O)[O-])c1)c1ccco1	65	0	0	0	0	0	0
CN(Cc1ccccc1)C(=O)[C@@H]1CCCN1S(=O)(=O)c1ccc(Cl)cc1	0	0	0	0	0	0	-
c1ccc(-c2csc(Nc3ccc4c(c3)OCCO4)n2)cc1	41	0	0	0	0	0	0
CC(C)(C)c1ccc(C(=O)NC(=S)N2CCCCCC2)cc1	0	0	0	0	0	0	-
CC(C)N1CCc2c(sc(NC(=O)c3nc4ccccc4s3)c2C(N)=O)C1	43.9	0	0	0	0	0	0
CCC(C)(C)n1nnnc1C(c1ccccc1F)N1CCN(C(=O)c2ccco2)CC1 (stereo unspecified)	0	0	0	0	0	0	-
N=c1c(-c2nc3ccccc3[nH]2)cc(C(=O)c2ccco2)nn1-c1ccccc1	0	0	0	0	0	0	-
COc1ccc(N2CCN(C(=O)CSc3nnc(-c4ccco4)n3C)CC2)cc1	0	0	0	0	0	-	-
